Screens: PubChem, National Center for Advancing Translational Sciences (NCATS)
Only some compounds are listed: those with a hit (about 3% of all), similar ones and a draw of the others.
Tau FP inhib: qHTS for Inhibitors of Tau Fibril Formation, Fluorescence Polarization | Microtubule-associated protein tau (Homo sapiens), P10636 | K18 P301L tau heparin fibrillization, Alexa594 FP, 6 h | Potency, µM (series often up to 57.7 µM), for inactives: at the highest dose activity, negative = inhibition, hits mostly inhibitors | hit rate 0.39% among 280,000; note: nearly all actives have a fitted effect of over 55% in size
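Human K18 P301L fragment (15 uM unlabeled plus 0.24 uM Alexa 594-labeled) in 100 mM sodium acetate pH 7 with compound, aggregation induced by 20 uM heparin for 6 hr at 37 C. ThT (30 uM) added for 1 hr, then Alexa 594 FP read.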
TRb-SRC2 inh: qHTS for Inhibitors of the Interaction of Thyroid Hormone Receptor and Steroid Receptor Coregulator 2. hit rate 0.065% among 280,000. Potency, µM (titrated, usually from 106 µM), for inactives: top-dose activity change, negative = inhibition, usual class: inhibitors. Thyroid hormone receptor beta (Homo sapiens), P10828. AID 1469, 2008. TRbeta-SRC2 peptide binding, fluorescence polarization; receptor liganded with 1 µM T3;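 note: plate controls were bound peptide for no effect and peptide without receptor for full effect; nearly all actives have a fitted effect of over 50% in size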
Target sequence (P10828 whole entry, looked up): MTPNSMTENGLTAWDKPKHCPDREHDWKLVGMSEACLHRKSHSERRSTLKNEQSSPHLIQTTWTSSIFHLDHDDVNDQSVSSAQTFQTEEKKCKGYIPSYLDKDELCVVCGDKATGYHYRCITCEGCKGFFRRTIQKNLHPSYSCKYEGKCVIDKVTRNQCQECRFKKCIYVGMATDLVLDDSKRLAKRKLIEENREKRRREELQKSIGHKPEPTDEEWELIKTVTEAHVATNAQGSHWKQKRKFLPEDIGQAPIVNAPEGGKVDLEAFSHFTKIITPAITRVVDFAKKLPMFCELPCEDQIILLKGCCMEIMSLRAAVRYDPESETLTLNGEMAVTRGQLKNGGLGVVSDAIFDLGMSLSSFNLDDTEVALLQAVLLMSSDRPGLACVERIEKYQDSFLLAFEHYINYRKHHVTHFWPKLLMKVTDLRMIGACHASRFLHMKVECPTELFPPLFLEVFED
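Decrease in fluorescence polarization of 20 nM Texas Red SRC2 coactivator peptide flagged inhibition of its binding to 0.6 uM TRb LBD; 1 uM T3 included, incubation 5 hr, ex 555/em 632 nm.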
Tau fibril ThT: qHTS for Inhibitors of Tau Fibril Formation, Thioflavin T Binding; Microtubule-associated protein tau (Homo sapiens), P10636; recombinant tau K18 P301L, heparin-induced fibrillization, ThT fluorescence; Potency, µM (highest dose often 57.4 µM), for the others: at the highest dose activity, negative = inhibition, actives largely listed as inhibitors; hit rate 2.1% among 270,000; note: nearly all actives have a fitted effect of over 55% in size
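ThT emission at 510 nm, taken 1 hr after adding 30 uM dye, quantifies aggregates formed when 20 uM heparin acts on human tau K18 P301L for 6 hr at 37 C.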
TexasRed fluor: Total Fluorescence Counterscreen for Inhibitors of the Interaction of Thyroid Hormone Receptor and Steroid Receptor Coregulator 2 | Potency, µM (titrated, usually from 106 µM), without a hit: top-dose fluorescence change, negative = quenching | hit rate 0.29% among 280,000 | TRb/SRC2 Texas Red total fluorescence interference; active = well fitted curve in either direction with a large enough effect; inconclusive = small, poorly fitted or top-dose-only effect
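Flags fluorescent or light-absorbing compounds by total fluorescence, S + 2P, at 555 nm excitation and 632 nm emission. Mixture: 20 nM Texas Red SRC2 peptide, 0.6 uM human TRb LBD, 1 uM T3, 5% DMSO; compound exposure 5 h at ambient temperature.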
Tau fluor counter: Counterscreen qHTS for Inhibitors of Tau Fibril Formation, Fluorescence Polarization | tau K18 P301L Alexa594 fluorescence, heparin fibrillization | Potency, µM (titrated, usually from 57.7 µM), inactives show at the top dose activity change, negative = decrease | hit rate 0.93% among 280,000; note: nearly all actives have a fitted effect of over 55% in size
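Human tau K18 P301L (15 uM unlabeled, 0.24 uM Alexa 594-labeled) in 100 mM sodium acetate pH 7 with 20 uM heparin, 6 hr at 37 C. ThT 30 uM added, 1 hr ambient; Alexa 594 FP and total fluorescence read at 555/632 nm.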
* = called active by the depositor; ? = inconclusive; . = no result shown; [ ] = remark or other dose. Unless noted, calls come from the whole dose curve; as a rule, active = well fitted curve in the direction sought with a large enough effect; inconclusive = small, poorly fitted or top-dose-only effect, or another doubt; inactive = no such curve, though single readings can be large; an effect the other way counts as inactive or inconclusive. Unless noted, % is set by controls: 0 for no effect and ±100 for the full control effect; potency is the fitted concentration of half-maximal effect.

SMILES	Tau FP inhib	TRb-SRC2 inh	Tau fibril ThT	TexasRed fluor	Tau fluor counter
CCC1Cc2c(nc(N)c3c(N)nc(N4CCCCC4)c(C#N)c23)O1 (stereo unspecified)	14.9%	-7.1%	?	-1.6%	15.8µM*[quencher]
Cc1cccc(N=C2NC(=O)/C(=C/C=C/c3ccco3)S2)c1	-8.8%	13.5%	5.01µM*	-17.2%	-28.0%
COc1cc(/C=C/C(=O)c2ccc(Cl)s2)cc(OC)c1O	5.3%	-1.1%	14.1µM*	-8.9%	?
Brc1ccc(Br)c(Br)c1	.	3.7%[201 µM]	.	-4.3%[201 µM]	.
CC(C)CCN1CCc2nc(COc3ccccc3)c3c(c2C1)COC(C)C3 (stereo unspecified)	5.4%[11.6 µM]	0.1%[11.2 µM]	-15.1%[11.5 µM]	-3.0%[11.2 µM]	-17.0%[11.6 µM]
CCCOc1ccc(Br)cc1-c1cc(-c2ccc(Cl)cc2)[nH]c1-c1ccncc1	?	-2.0%	-12.7%	-0.9%	7.94µM*[quencher]
CCCS(=O)(=O)Nc1cccc(-c2cn3ccc(C)cc3n2)c1	8.4%	-0.2%	0.1%	0.5%	-6.6%
O=C(Nc1ccc(C(O)(C(F)(F)F)C(F)(F)F)cc1)c1ccc(Cl)c([N+](=O)[O-])c1	-14.3%	-11.9%	?	-3.4%	12.6µM*[quencher]
Cc1ccc(O)c(-c2ccnc3cc(-c4ccc(Cl)cc4)nn23)c1	31.6µM*	-2.4%	4.6%	-29.5%	?
CN(C)CCNc1nc2sc3c(c2c(=O)n1CCc1ccccc1)CCCCC3	?	0.4%	?	-7.9%	12.6µM*[quencher]
Cc1cc(N2CCCC2)ccc1/C=C1/C(=O)N(C)C(=S)N1C	?	4.3%	?	-0.5%	-10.6%
Cc1cc(O)c(Oc2cc(C)cc(O)c2O)c(O)c1	?	-1.2%	5.62µM*	0.3%	?
CC1=C(C)/C(=N\OS(=O)(=O)c2ccccc2)C=CC1=O	15.8µM*	4.2%	12.6µM*	-0.6%	?
COC(=O)c1ccc(NC(=O)C(C)Sc2nc(=O)cc(N)n2CCc2ccccc2)cc1 (stereo unspecified)	-10.9%	-7.9%	-9.6%	17.8µM*[quencher]	?
COc1cc(CNCc2ccccn2)ccc1OCc1ccc(Cl)cc1Cl	-4.7%	-2.3%	11.7%	-1.7%	-13.3%
NC(N)=N/N=C/c1cccc([N+](=O)[O-])c1O	0.1%	-7.5%	-1.8%	-1.4%	-7.6%
COc1ccc(Nc2sc(C(=O)c3ccccc3)c(N)c2C(=O)Nc2cc(C)ccc2C)c(OC)c1	3.2%	5.9%	?	0.2%	?
NC(CO)C(=O)NNCc1ccc(O)c(O)c1O (stereo unspecified)	3.16µM*	3.8%	3.16µM*	-14.8%	?
COc1cccc(Nc2sc(C(=O)c3ccc(F)cc3)c(N)c2C(=O)NCc2ccc(Cl)cc2)c1	?	8.4%	20µM*	1.0%	?
CCCCCCCCCCCCCCCO	.	7.6%[201 µM]	.	-4.4%[201 µM]	.
CCOc1ccc(C(=O)Nc2ccc3nc(SCC(=O)N4CCOCC4)sc3c2)cc1	-7.8%	-7.6%	-4.2%	?	-23.1%
Oc1sc(C=Nc2ccccc2)c2ccccc12	-6.6%	-7.9%	?	-7.0%	14.1µM*[quencher]
CC(C)OC(=O)c1c2c(n3ccccc13)C(=O)c1ccccc1C2=O	-1.0%	-13.2%	11.2µM*	2.2%	?
CCc1ccc2c(c1)-c1ccccc1S(=O)(=O)N2CC(=O)N1CCC(C)CC1	5.5%	-8.0%	-10.1%	-8.2%	-11.5%
N#Cc1c(N)nc(N2CCCC2)c(C#N)c1-c1ccc(Cl)cc1	?	-11.8%	4.1%	-1.3%	-5.6%
